From PubChem BioAssay (NCATS)
Results filed as inconclusive are left out. Where a call stands in place of a potency, no number is given. Values without a mark were called inactive. The source made the active and inactive calls. Calls come from the whole dose curve; as a rule, active = well fitted cell-killing curve with a large enough effect; inconclusive = small, poorly fitted or top-dose-only effect, or effect the other way; inactive = flat fitted curve, though single readings scatter.

system: Hek293T; assay: Primary qHTS to identify gynecologic anti-cancer compounds using libraries of approved drugs and bioactive compounds (AID 1345084); conditions: Gynecologic cancer cell panel viability, ATPlite luminescence, 48 h, control line for the selectivity index; series mostly up to 57.5 µM; note: nearly all actives have a fitted effect of over 55% in size
In short: (§1)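 Cell viability after 48 h drug treatment, ATPlite luminescence readout; five doses.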
Potency is the fitted concentration of half-maximal effect.

| Structure (SMILES) | Potency | activity change, negative = cytotoxicity |
| --- | --- | --- |
| CC(C)CC(=O)n1cc(C(N)=O)c(=O)cc1C(O)c1ccccc1 (stereo not given) | inactive | – |
| CC1(C)CC[C@]2(C(=O)O[C@@H]3O[C@H](CO)[C@@H](O)[C@H](O)[C@H]3O)CC[C@]3(C)C(=CCC4[C@@]5(C)C[C@@H](O)[C@H](O)C(CO)(CO)C5CC[C@]43C)C2[C@@H]1O (stereo not given in full) | inactive | – |
| OC[C@H]1O[C@@H](OC(CCCCc2ccc(O)cc2)CCc2ccc(O)cc2)[C@H](O[C@@H]2OC[C@](O)(CO)[C@H]2O)[C@@H](O)[C@@H]1O (stereo not given in full) | inactive | – |
| Cn1c(=O)cc(N2CCCC(N)C2)n(Cc2ccccc2C#N)c1=O (stereo not given) | inactive | – |
| CC[C@H]1OC(=O)C[C@@H](O)[C@H](C)[C@@H](O[C@@H]2O[C@H](C)[C@@H](O)[C@H](N(C)C)[C@H]2O)[C@@H](CCN2C[C@H](C)C[C@H](C)C2)C[C@@H](C)C(=O)/C=C/C(C)=C/[C@@H]1CO[C@@H]1O[C@H](C)[C@@H](O)[C@@H](OC)[C@H]1OC | inactive | – |
| C[C@@H]1C[C@H]2[C@@H]3CCC4=CC(=O)C=C[C@]4(C)[C@@]3(F)[C@@H](O)C[C@]2(C)[C@@]1(O)C(=O)COP(=O)(O)O | inactive | – |
| CC(=O)OC(C)OC(=O)C(C)c1ccc(-c2ccccc2)c(F)c1 (stereo not given) | inactive | – |
| CCC(C)/C=C(C)/C=C/C1=CC2=C(Cl)C(=O)C(C)(OC(C)=O)C(=O)C2=CN1CCCC(=O)O (stereo not given) | inactive | – |
| NS(=O)(=O)OC[C@@H]1C[C@@H](n2ccc3c(N[C@H]4CCc5ccccc54)ncnc32)C[C@@H]1O | 2510 nM (active) | – |
| CC(C)CC1(C(=O)OCc2ccc(O[C@@H]3O[C@H](CO)[C@@H](O)[C@H](O)[C@H]3O)cc2)CC(=O)OC(C(=O)O)CC(=O)OCC2OC(O1)C(OC(=O)/C=C/c1ccc(O)cc1)C(O)C2O (stereo not given in full) | – | 5.47% [at 11.6 µM] |
| OC[C@H]1O[C@@H](OCCc2ccc(O)cc2)[C@H](O)[C@@H](O)[C@@H]1O | inactive | – |

system: JEG-3; assay: as above; conditions: Gynecologic cancer cell panel viability, ATPlite luminescence, 48 h; series mostly up to 57.5 µM
In short: as §1

| Structure (SMILES) | Potency | activity change, negative = cytotoxicity |
| --- | --- | --- |
| NC(Cc1c[nH]c2ccccc12)C(=O)NC(CCC(=O)O)C(=O)O (stereo not given) | inactive | – |
| C[C@@H]1O[C@@H](O[C@H]2[C@H](OC(=O)[C@]34CCC(C)(C)C[C@H]3C3=CCC5[C@@]6(C)C[C@H](O)[C@H](O[C@@H]7O[C@H](CO)[C@@H](O[C@@H]8O[C@H](CO)[C@@H](O)[C@H](O)[C@H]8O)[C@H](O)[C@H]7O)[C@@](C)(CO)C6[C@H](O)C[C@@]5(C)[C@]3(C)C[C@H]4O)OC[C@H](O)[C@@H]2O)[C@H](O)[C@H](O)[C@H]1O[C@@H]1OC[C@@H](O)[C@H](O[C@@H]2OC[C@](O)(CO)[C@H]2O)[C@H]1O (stereo not given in full) | – | 7.67% [at 6.55 µM] |
| CC(C)C1=CC2=CCC3[C@](C)(CCC[C@@]3(C)C(=O)O)C2CC1=O (stereo not given in full) | inactive | – |
| CC1(C)CC[C@]2(C(=O)O[C@@H]3O[C@H](CO)[C@@H](O)[C@H](O)[C@H]3O)CC[C@]3(C)C(=CCC4[C@@]5(C)C[C@@H](O)[C@H](O)[C@@](C)(CO)C5CC[C@]43C)C2C1 (stereo not given in full) | inactive | – |
| COc1ccc([C@H]2Cc3cccc(O)c3C(=O)O2)cc1 | inactive | – |
| O=C(O)C[C@@H](NC(=O)c1cc(-c2ccc(-c3ccncc3)cc2)cs1)c1ccccc1 | inactive | – |
| C[C@@H]1CC[C@]2(C(=O)O)CC[C@]3(C)C(=CCC4[C@]5(C)C(CC[C@]43C)C(C)(C)[C@@H](O)[C@H](O)[C@@H]5O)C2[C@]1(C)O (stereo not given in full) | inactive | – |
| CCC(=O)NS(=O)(=O)c1ccc(-c2c(-c3ccccc3)noc2C)cc1 | inactive | – |
| CC(C)(C)c1cc(CN2CCN(CC(O)c3ccc(Cl)cc3)CC2)cc(C(C)(C)C)c1O (stereo not given) | inactive | – |
| CCOc1nc2cccc(C(=O)O)c2n1Cc1ccc(-c2ccccc2-c2noc(=O)[nH]2)cc1 | inactive | – |
| CC1(O)CCC2C(C(=O)O)=COC(OC3OC(CO)C(O)C(O)C3OC(=O)/C=C/c3ccc(O)cc3)C21 (stereo not given) | inactive | – |
| COc1c2c(c(C)c3c1C(=O)OC3)O[C@@]1(C)C[C@@H](O)[C@]34O[C@](OC)(CC[C@]3(C)[C@H]1C2)OC4(C)C | inactive | – |
| CN1Cc2c(N)cccc2C(c2ccccc2)C1 (stereo not given) | inactive | – |
| COC(=O)CC1(O)C(=O)Nc2ccccc21 (stereo not given) | inactive | – |
| CC1=C2[C@@H]([C@H](C)CC[C@H]2/C=C(\C)C(=O)O)[C@H](O)C1 | inactive | – |
| C[C@]12C=CC(=O)C=C1CC[C@@H]1[C@@H]2[C@@H](O)C[C@@]2(C)[C@H]1CC[C@]2(O)C(=O)COC(=O)CCC(=O)O | inactive | – |
| O=C(/C=C/c1ccc(O)cc1)OC[C@]12O[C@H]1[C@@H](O)[C@@H]1C=CO[C@@H](O[C@@H]3O[C@H](CO)[C@@H](O)[C@H](O)[C@H]3O)[C@@H]12 | inactive | – |
| CC(=O)OCC(=O)O[C@@H]1[C@H]2[C@@H](OC(=O)c3ccccc3)[C@@H](C)C[C@]2(O)[C@H](OC(C)=O)C2(C)[C@H]3CC(C)(C)C(=O)[C@@H]3CC1(OC(C)=O)[C@@H]2OC(C)=O (stereo not given in full) | inactive | – |
| CN1C(=O)c2ccccc2-n2c(nc3ccccc3c2=O)[C@@]12O[C@H]2c1ccccc1 | inactive | – |
| C#Cc1cnc2[nH]c(=O)n(C(CC)CC)c2n1 | inactive | – |

| Structure (SMILES) | Potency | activity change, negative = cytotoxicity |
| --- | --- | --- |
| CCNC(=O)[C@H]1O[C@H](n2cnc3c(NCC(c4ccccc4)c4ccccc4)nc(C(=O)NCCNC(=O)NC4CCN(c5ccccn5)CC4)nc32)[C@H](O)[C@@H]1O | inactive | – |
| C=C[C@H]1[C@H](O[C@@H]2O[C@H](CO)[C@@H](O)[C@H](O)[C@H]2O)OC=C2C(=O)OCC[C@]21O | inactive | – |
| Nc1c(Br)cc(Br)cc1CNC1CCC(O)CC1 (stereo not given) | inactive | – |
| CCC(C)/C=C(C)/C=C/C1=CC2=C(Cl)C(=O)C(C)(OC(C)=O)C(=O)C2=CN1C1CCCCN(C(CCC(N)=O)C(=O)O)C1=O (stereo not given) | inactive | – |
| CCC[C@@H]1C[C@@H](C(=O)N[C@@H]([C@H]2O[C@H](SC)[C@H](OP(=O)(O)O)[C@@H](O)[C@H]2O)[C@H](C)Cl)N(C)C1 | inactive | – |
| COc1cc([C@H]2OC[C@@H]3[C@@H](c4ccc(O[C@@H]5O[C@H](CO)[C@@H](O)[C@H](O)[C@H]5O)c(OC)c4)OC[C@]23O)ccc1O | inactive | – |
| COCCN(C)Cc1ccc2nc3sc(C(=O)N(C)C4CCCCC4)cn3c2c1 | inactive | – |
| CCC(=O)O[C@]1(C(=O)CCl)[C@@H](C)C[C@H]2[C@@H]3C[C@H](F)C4=CC(=O)C=C[C@]4(C)[C@@]3(F)[C@@H](O)C[C@@]21C | inactive | – |
| CC(C)CC(=O)n1cc(C(N)=O)c(=O)cc1C(O)c1ccccc1 (stereo not given) | inactive | – |
| CC1(C)CC[C@]2(C(=O)O[C@@H]3O[C@H](CO)[C@@H](O)[C@H](O)[C@H]3O)CC[C@]3(C)C(=CCC4[C@@]5(C)C[C@@H](O)[C@H](O)C(CO)(CO)C5CC[C@]43C)C2[C@@H]1O (stereo not given in full) | inactive | – |
| OC[C@H]1O[C@@H](OC(CCCCc2ccc(O)cc2)CCc2ccc(O)cc2)[C@H](O[C@@H]2OC[C@](O)(CO)[C@H]2O)[C@@H](O)[C@@H]1O (stereo not given in full) | inactive | – |
| Cn1c(=O)cc(N2CCCC(N)C2)n(Cc2ccccc2C#N)c1=O (stereo not given) | inactive | – |
| CC[C@H]1OC(=O)C[C@@H](O)[C@H](C)[C@@H](O[C@@H]2O[C@H](C)[C@@H](O)[C@H](N(C)C)[C@H]2O)[C@@H](CCN2C[C@H](C)C[C@H](C)C2)C[C@@H](C)C(=O)/C=C/C(C)=C/[C@@H]1CO[C@@H]1O[C@H](C)[C@@H](O)[C@@H](OC)[C@H]1OC | inactive | – |
| C[C@@H]1C[C@H]2[C@@H]3CCC4=CC(=O)C=C[C@]4(C)[C@@]3(F)[C@@H](O)C[C@]2(C)[C@@]1(O)C(=O)COP(=O)(O)O | inactive | – |
| CC(=O)OC(C)OC(=O)C(C)c1ccc(-c2ccccc2)c(F)c1 (stereo not given) | inactive | – |
| CCC(C)/C=C(C)/C=C/C1=CC2=C(Cl)C(=O)C(C)(OC(C)=O)C(=O)C2=CN1CCCC(=O)O (stereo not given) | inactive | – |
| NS(=O)(=O)OC[C@@H]1C[C@@H](n2ccc3c(N[C@H]4CCc5ccccc54)ncnc32)C[C@@H]1O | inactive | – |
| CC(C)CC1(C(=O)OCc2ccc(O[C@@H]3O[C@H](CO)[C@@H](O)[C@H](O)[C@H]3O)cc2)CC(=O)OC(C(=O)O)CC(=O)OCC2OC(O1)C(OC(=O)/C=C/c1ccc(O)cc1)C(O)C2O (stereo not given in full) | – | 1.44% [at 11.6 µM] |
| OC[C@H]1O[C@@H](OCCc2ccc(O)cc2)[C@H](O)[C@@H](O)[C@@H]1O | inactive | – |
